Laboratory results: PubChem BioAssay (Tox21)
Values without a mark were called inactive. Records with an inconclusive call do not appear. Where a call stands in place of a potency, no number is given. Active and inactive are the calls of the source. Unless noted, calls follow the shape of the dose curve; as a rule, active = well fitted curve in the direction sought with a large enough effect in the repeat runs; inconclusive = weak or mixed curves; inactive = no such curve, though single readings can be large; an effect the other way counts as inactive or inconclusive.

Key:
[1] = qHTS assay to identify small molecule agonists of the estrogen receptor alpha (ER-alpha) signaling pathway in the presence of an antagonist - cell viability counter screen (AID 1259386); conditions: VM7Luc4E2 viability, CellTiter-Fluor fluorescence, 22 h; series mostly up to 92.4 µM;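 also: cells exposed to compounds for 22 h at 37 °C before the viability read; nearly all actives have a fitted effect of over 30% in size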
Outline: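 In this counter screen, compound effects on VM7Luc4E2 viability were tested in the presence of the antagonist ICI-182,780 at 10.0nM final. Compounds were dosed at 15 concentrations, exposure lasted 22hr, and the CellTiter-Fluor signal was read.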

[2] = target: Progesterone receptor (Homo sapiens) (UniProt P06401); test: qHTS assay to identify small molecule agonists of the progesterone receptor (PR) signaling pathway (AID 1346784; calls by dose curve; also: nearly all actives have a fitted effect of over 30% in size); conditions: PR-UAS-bla HEK293T, beta-lactamase FRET ratio, 16 h; series mostly up to 92.4 µM
Chain of Progesterone receptor (Homo sapiens) (P06401 whole entry, looked up): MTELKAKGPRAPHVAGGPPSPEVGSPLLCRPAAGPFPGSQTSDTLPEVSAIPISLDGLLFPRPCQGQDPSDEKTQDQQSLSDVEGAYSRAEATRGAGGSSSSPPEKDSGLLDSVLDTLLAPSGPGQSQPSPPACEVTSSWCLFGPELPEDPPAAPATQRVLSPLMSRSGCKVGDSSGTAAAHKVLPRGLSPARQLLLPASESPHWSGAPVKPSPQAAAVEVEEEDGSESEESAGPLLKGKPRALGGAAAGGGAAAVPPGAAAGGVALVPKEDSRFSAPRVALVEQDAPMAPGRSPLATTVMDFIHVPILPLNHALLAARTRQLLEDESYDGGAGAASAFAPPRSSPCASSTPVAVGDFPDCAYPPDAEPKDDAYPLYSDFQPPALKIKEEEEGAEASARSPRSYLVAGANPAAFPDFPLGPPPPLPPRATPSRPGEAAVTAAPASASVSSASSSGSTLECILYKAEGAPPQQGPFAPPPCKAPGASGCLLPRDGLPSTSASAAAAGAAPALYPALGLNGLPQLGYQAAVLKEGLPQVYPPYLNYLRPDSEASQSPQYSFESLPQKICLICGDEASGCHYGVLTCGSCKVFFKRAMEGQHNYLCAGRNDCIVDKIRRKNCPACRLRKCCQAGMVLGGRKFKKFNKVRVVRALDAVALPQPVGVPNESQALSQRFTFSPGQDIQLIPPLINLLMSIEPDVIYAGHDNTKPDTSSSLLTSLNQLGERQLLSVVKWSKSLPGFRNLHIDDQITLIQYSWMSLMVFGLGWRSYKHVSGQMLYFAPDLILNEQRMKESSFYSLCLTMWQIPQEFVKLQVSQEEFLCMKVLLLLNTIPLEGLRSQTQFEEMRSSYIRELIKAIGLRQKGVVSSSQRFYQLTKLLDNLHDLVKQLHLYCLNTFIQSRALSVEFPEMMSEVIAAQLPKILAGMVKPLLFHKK
Outline: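 Fluorescence from LiveBLAzer B/G FRET substrate cleavage (2 hr, RT) reported PR activation in PR-UAS-bla HEK 293T cells treated 16 hr at 37C/5% CO2 with compounds; medium contained 2% charcoal-stripped FBS.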

[3] = target: Progesterone receptor (Homo sapiens) (UniProt P06401); test: qHTS assay to identify small molecule antagonists of the progesterone receptor (PR) signaling pathway (AID 1346795; active = well fitted inhibition curve with a large enough effect in the signal ratio in the repeat runs, not every such curve was filed as active; the % refers to the signal ratio; also: potency is read from the fitted curve at half-maximal effect); conditions: PR-UAS-bla HEK293T, beta-lactamase FRET ratio, 16 h; series mostly up to 92.4 µM
Outline: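 Fluorescence intensity measured 2 hr after adding beta-lactamase FRET substrate to PR-UAS-bla HEK293T cells that had been co-treated 16 hr with compound and 1 nM R5020 (final concentration) in 2% charcoal-stripped FBS.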

[4] = qHTS assay to identify small molecule antagonists of the progesterone receptor (PR) signaling pathway - cell viability counter screen (AID 1346798); conditions: PR-UAS-bla HEK293T viability, CellTiter-Glo luminescence, 16 h; series mostly up to 92.4 µM; also: nearly all actives have a fitted effect of over 50% in size
Outline: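 CellTiter-Glo luminescence; PR-UAS-bla HEK293T, 3,000 cells/well; compound + R5020, 16 hr, 37C/5% CO2; 30 min RT before read.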

[5] = qHTS assay to identify small molecule antagonists of the TGF-beta/Smad signaling pathway - cell viability counter screen (AID 1346824); conditions: SBE-bla HEK293T viability, CellTiter-Glo luminescence; series mostly up to 76.8 µM; also: nearly all actives have a fitted effect of over 50% in size
Outline: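 SBE-bla HEK 293T cells, incubated overnight, then compound plus 0.25 ng/mL TGF-beta1 (stock added) for 5 hr at 37 C. Viability was read in the same wells by CellTiter-Glo luminescence after 30 min at room temperature.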

[6] = qHTS assay to identify small molecule agonists of the TGF-beta/Smad signaling pathway - cell viability counter screen (AID 1346829); conditions: SBE-bla HEK293T viability, CellTiter-Glo luminescence, 5 h; series mostly up to 76.8 µM; also: top concentration of the series differs between compounds; nearly all actives have a fitted effect of over 45% in size
Outline: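 In parallel with the Smad reporter read, viability of HEK 293T cells stably carrying SBE-bla is quantified by ATP luminescence following 5 hr compound treatment.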

[7] = qHTS assay to identify small molecule agonists of the TGF-beta/Smad signaling pathway (AID 1346859; active = well fitted activation curve with a large enough effect in the signal ratio in the repeat runs, not every such curve was filed as active; the % refers to the signal ratio); conditions: SBE-bla HEK293T, TGF-beta/Smad beta-lactamase reporter, 5 h; series mostly up to 76.8 µM
Outline: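 After overnight seeding, SBE-bla HEK 293T cells are dosed with compounds in DMSO and kept 5 hr at 37 C, 5% CO2. LiveBLAzer-type FRET substrate is then applied for 2 hr at room temperature.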

[8] = target: Thyrotropin-releasing hormone receptor (Homo sapiens) (UniProt P34981); test: qHTS assay to identify small molecule antagonists of the thyrotropin-releasing hormone receptor (TRHR) signaling pathway (AID 1346877; active = well fitted inhibition curve with a large enough effect in the repeat runs, not every such curve was filed as active); conditions: TRHR-HEK293, TRH-induced calcium fluorescence, antagonist mode; series mostly up to 51.3 µM
Chain of Thyrotropin-releasing hormone receptor (Homo sapiens) (P34981 whole entry, looked up): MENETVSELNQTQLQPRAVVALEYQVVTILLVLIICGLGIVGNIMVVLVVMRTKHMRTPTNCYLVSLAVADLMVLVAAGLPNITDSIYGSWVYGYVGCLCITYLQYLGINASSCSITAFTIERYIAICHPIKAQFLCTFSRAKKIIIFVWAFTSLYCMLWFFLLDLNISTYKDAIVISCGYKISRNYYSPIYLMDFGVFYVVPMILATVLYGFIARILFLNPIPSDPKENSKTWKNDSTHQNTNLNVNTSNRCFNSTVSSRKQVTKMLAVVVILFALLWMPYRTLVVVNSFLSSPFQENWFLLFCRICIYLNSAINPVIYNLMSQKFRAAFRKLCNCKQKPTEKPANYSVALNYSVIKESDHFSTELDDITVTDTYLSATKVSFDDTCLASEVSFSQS
Outline: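 Kinetic fluorescence (3 min, 1 s resolution) following stimulation with TRH at 1 nM final; HEK293 cells bearing human TRHR; 5 min compound preincubation at RT; concentration-response over 15 points, triplicates.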

[9] = target: Thyrotropin-releasing hormone receptor (Homo sapiens) (UniProt P34981); test: qHTS assay to identify small molecule agonists of the thyrotropin-releasing hormone receptor (TRHR) signaling pathway (AID 1346891; calls by dose curve;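 also: HEK293 cells expressing TRHR with calcium dye readout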); conditions: TRHR-HEK293 calcium fluorescence, agonist mode; series mostly up to 57.6 µM
Outline: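 Compounds were tested as agonists at 15 concentrations, in triplicate, on TRHR-Hek293 cells; calcium-sensitive dye fluorescence was recorded for 3 min following addition.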

[10] = qHTS assay to identify small molecule agonists of the progesterone receptor (PR) signaling pathway - cell viability counter screen (AID 1346799; calls by dose curve; also: nearly all actives have a fitted effect of over 45% in size); conditions: PR-UAS-bla HEK293T viability, CellTiter-Glo luminescence, 16 h; series mostly up to 92.4 µM
Outline: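 In parallel with the beta-lactamase readout, cytotoxicity toward PR-UAS-bla HEK293T cells was measured by CellTiter-Glo luminescence following 16 hr compound incubation in 2% charcoal-stripped FBS medium.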

With `CO[C@@H]1[C@@H](OC(N)=O)[C@@H](O)[C@H](Oc2ccc3c(O)c(NC(=O)c4ccc(O)c(CC=C(C)C)c4)c(=O)oc3c2C)OC1(C)C` the Potency [1] was “inactive”, the Potency [2] was “inactive” and the Potency [3] was “inactive”. For the same molecule, the Potency [4] was “inactive”, the outcome [5] was “inactive” and the outcome [6] was “inactive”. For the same molecule, the outcome [7] was “inactive”, the outcome [8] was “inactive” and the outcome [9] was “inactive”.
With `CCCCCCCCCCl` the Potency [1] was “inactive”, the Potency [2] was “inactive” and the Potency [3] was “inactive”. For the same molecule, the Potency [4] was “inactive”, the outcome [5] was “inactive” and the outcome [6] was “inactive”. The outcome [7] was “inactive”, the outcome [8] was “inactive” and the outcome [9] was “inactive”.
With `Cc1ccc(S(=O)(=O)O)c(C)c1` the Potency [1] was “inactive”, the Potency [2] was “inactive” and the Potency [3] was “inactive”. For the same molecule, the Potency [4] was “inactive”, the outcome [5] was “inactive” and the outcome [6] was “inactive”. The outcome [7] was “inactive”, the outcome [8] was “inactive” and the outcome [9] was “inactive”.
In the case of `O=C1c2ccccc2C(=O)C1c1ccccc1`, the Potency [1] was “inactive”, the Potency [2] was “inactive” and the Potency [3] was “inactive”. For the same molecule, the Potency [4] was “inactive”, the outcome [5] was “inactive” and the outcome [6] was “inactive”. For the same molecule, the outcome [7] was “inactive”, the outcome [8] was “inactive” and the outcome [9] was “inactive”.
For `CCOCCOC(=O)/C=C/c1ccc(OC)cc1`, the Potency [1] was “inactive”, the Potency [2] was “inactive” and the Potency [3] was “inactive”. The Potency [4] was “inactive”, the outcome [5] was “inactive” and the outcome [6] was “inactive”. The outcome [7] was “inactive”.
With `CN(CCOc1ccc(NS(C)(=O)=O)cc1)CCc1ccc(NS(C)(=O)=O)cc1` the Potency [1] was “inactive”, the Potency [2] was “inactive” and the Potency [3] was “inactive”. For the same molecule, the Potency [4] was “inactive”, the Potency [10] was “inactive” and the outcome [6] was “inactive”. The outcome [7] was “inactive”.
In the case of `CCCCCCOc1ccccc1C(N)=O`, the Potency [1] was “inactive”, the Potency [2] was “inactive” and the Potency [3] was 7.5 µM (active). For the same molecule, the outcome [5] was “inactive”, the outcome [6] was “inactive” and the outcome [7] was “inactive”.
For `O=C(CS(=O)Cc1ccco1)NC/C=C\COc1cc(CN2CCCCC2)ccn1` (stereo not drawn), the Potency [1] was “inactive”, the Potency [2] was “inactive” and the Potency [3] was “inactive”. The Potency [4] was “inactive”, the outcome [5] was “inactive” and the outcome [6] was “inactive”. For the same molecule, the outcome [7] was “inactive”, the outcome [8] was “inactive” and the outcome [9] was “inactive”.
With `Brc1ccc(-c2ccccc2)cc1` the Potency [1] was “inactive”, the Potency [2] was “inactive” and the Potency [4] was “inactive”. For the same molecule, the Potency [10] was “inactive”, the outcome [5] was “inactive” and the outcome [6] was “inactive”. The outcome [7] was “inactive”.
With `CCc1ccc(C=O)cc1` the Potency [1] was “inactive”, the Potency [2] was “inactive” and the Potency [3] was “inactive”. For the same molecule, the Potency [10] was “inactive”, the outcome [5] was “inactive” and the outcome [6] was “inactive”. The outcome [7] was “inactive”, the outcome [8] was “inactive” and the outcome [9] was “inactive”.
In the case of `CC(S)C(=O)NCC(=O)O` (stereo not drawn), the Potency [1] was “inactive”, the Potency [2] was “inactive” and the Potency [3] was “inactive”. The Potency [4] was “inactive”, the outcome [5] was “inactive” and the outcome [6] was “inactive”. For the same molecule, the outcome [7] was “inactive”, the outcome [8] was “inactive” and the outcome [9] was “inactive”.
For `CC1(CO)CN(c2ccccc2)NC1=O` (stereo not drawn), the Potency [1] was “inactive”, the Potency [2] was “inactive” and the Potency [3] was “inactive”. For the same molecule, the Potency [4] was “inactive”, the outcome [6] was “inactive” and the outcome [7] was “inactive”. For the same molecule, the outcome [8] was “inactive” and the outcome [9] was “inactive”.
For `COCCOCCOCCOCCOCCO`, the Potency [1] was “inactive”, the Potency [2] was “inactive” and the Potency [4] was “inactive”. The Potency [10] was “inactive”, the outcome [5] was “inactive” and the outcome [6] was “inactive”. For the same molecule, the outcome [7] was “inactive”, the outcome [8] was “inactive” and the outcome [9] was “inactive”.
With `O=C(NCC(O)CO)c1c(I)c(C(=O)NCC(O)CO)c(I)c(N(CCO)C(=O)CO)c1I` (stereo not drawn) the Potency [1] was “inactive”, the Potency [2] was “inactive” and the Potency [3] was “inactive”. The Potency [4] was “inactive”, the outcome [5] was “inactive” and the outcome [6] was “inactive”. For the same molecule, the outcome [7] was “inactive”, the outcome [8] was “inactive” and the outcome [9] was “inactive”.
In the case of `CC(C)CCCCOC(=O)c1ccccc1C(=O)OCCCCC(C)C`, the Potency [1] was “inactive”, the Potency [2] was “inactive” and the Potency [4] was “inactive”. The Potency [10] was “inactive”, the outcome [5] was “inactive” and the outcome [6] was “inactive”. For the same molecule, the outcome [7] was “inactive”, the outcome [8] was “inactive” and the outcome [9] was “inactive”.
For `CC(C)(C)OC(=O)c1ccc(O)cc1`, the Potency [1] was “inactive”, the Potency [2] was “inactive” and the Potency [3] was 54.5 µM (active). The Potency [4] was “inactive”, the outcome [6] was “inactive” and the outcome [7] was “inactive”. The outcome [8] was “inactive” and the outcome [9] was “inactive”.
In the case of `COc1cc(NS(=O)(=O)c2ccc(N)cc2)nc(OC)n1`, the Potency [1] was “inactive”, the Potency [2] was “inactive” and the Potency [3] was “inactive”. The Potency [4] was “inactive”, the outcome [5] was “inactive” and the outcome [6] was “inactive”. The outcome [7] was “inactive”, the outcome [8] was “inactive” and the outcome [9] was “inactive”.
Molecule `N[C@@H](COP(=O)(O)O)C(=O)O` has an activity change, negative = cytotoxicity [1] of 0.187% [at 19 µM], an activation [2] of 0.26% [at 19 µM] and an activity change, negative = inhibition [3] of 6.07% [at 18.9 µM]. The activity change, negative = cytotoxicity [4] was -0.532% [at 18.9 µM], the viability change, negative = cytotoxic [5] was -0.3% [at 15.8 µM] and the activity change, negative = cytotoxicity [6] was 0.5% [at 15.8 µM]. For the same molecule, the activation [7] was -0.654% [at 15.8 µM], the activity, negative = inhibition [8] was -1.81% [at 10.5 µM] and the activation [9] was -0.175% [at 11.8 µM].
With `c1ccc2nccnc2c1` the Potency [1] was “inactive”, the Potency [2] was “inactive” and the Potency [3] was “inactive”. The outcome [5] was “inactive”, the outcome [6] was “inactive” and the outcome [7] was “inactive”. The outcome [8] was “inactive” and the outcome [9] was “inactive”.
In the case of `CCCOC(OCCC)OCCC`, the Potency [1] was “inactive”, the Potency [2] was “inactive” and the Potency [3] was “inactive”. For the same molecule, the Potency [10] was “inactive”, the outcome [5] was “inactive” and the outcome [6] was “inactive”. The outcome [7] was “inactive”.
For `O=C1CC(c2ccc(Cl)cc2)CC(=O)N1`, the Potency [1] was “inactive”, the Potency [2] was “inactive” and the Potency [3] was “inactive”. For the same molecule, the Potency [4] was “inactive”, the outcome [5] was “inactive” and the outcome [6] was “inactive”. For the same molecule, the outcome [7] was “inactive”, the outcome [8] was “inactive” and the outcome [9] was “inactive”.
With `C=C(C)C1CCC(C)(O)CC1` (stereo not drawn) the Potency [1] was “inactive”, the Potency [2] was “inactive” and the Potency [3] was “inactive”. For the same molecule, the Potency [10] was “inactive”, the outcome [5] was “inactive” and the outcome [6] was “inactive”. The outcome [7] was “inactive”, the outcome [8] was “inactive” and the outcome [9] was “inactive”.
In the case of `COC(=O)[C@@H]1[C@H]2C[C@H]3c4[nH]c5ccccc5c4CCN3C[C@@H]2CC[C@@H]1O`, the Potency [1] was “inactive”, the Potency [2] was “inactive” and the Potency [3] was “inactive”. For the same molecule, the Potency [4] was “inactive”, the outcome [5] was “inactive” and the outcome [6] was “inactive”. The outcome [7] was “inactive”, the outcome [8] was “inactive” and the outcome [9] was “inactive”.
